Activity calls are given as the source filed them. Calls follow the shape of the dose curve; as a rule, active = well fitted curve in the direction sought with a large enough effect; inactive = no such curve, though single readings can be large or run the other way.
The compounds below were run against Pyruvate kinase PKM (Homo sapiens) (UniProt P14618) (assay: Secondary Concentration-Response Assay for Activators of Human Muscle isoform 1 Pyruvate Kinase: for Probe SAR). Conditions: purified hPK-M1, ATP production, Kinase-Glo luminescence.
Sequence of Pyruvate kinase PKM (Homo sapiens) (P14618 whole entry, looked up, canonical isoform): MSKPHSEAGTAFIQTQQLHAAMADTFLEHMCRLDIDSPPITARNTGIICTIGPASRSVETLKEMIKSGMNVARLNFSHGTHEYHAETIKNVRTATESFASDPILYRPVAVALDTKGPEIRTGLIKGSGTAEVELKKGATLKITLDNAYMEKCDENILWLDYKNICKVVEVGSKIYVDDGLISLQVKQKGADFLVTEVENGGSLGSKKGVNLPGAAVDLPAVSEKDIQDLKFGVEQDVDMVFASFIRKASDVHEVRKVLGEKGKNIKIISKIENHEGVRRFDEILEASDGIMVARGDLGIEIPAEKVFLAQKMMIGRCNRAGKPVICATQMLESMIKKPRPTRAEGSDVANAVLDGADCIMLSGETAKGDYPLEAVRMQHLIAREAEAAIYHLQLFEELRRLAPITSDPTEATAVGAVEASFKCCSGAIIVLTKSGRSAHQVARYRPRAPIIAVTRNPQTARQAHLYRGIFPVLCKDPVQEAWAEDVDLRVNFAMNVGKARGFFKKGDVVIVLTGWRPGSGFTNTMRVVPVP
From the text: NIH Chemical Genomics Center [NCGC]
Matthew G. Vander Heiden, M.D., Ph.D. [Harvard Medical School, 77 Avenue Louis Pasteur, Boston, MA 02115]
Human pyruvate kinase […] (hPK-M1) enzyme was supplied as a highly purified (>95% pure) preparation from Harvard Medical School and assayed for its ability to generate ATP from ADP using phosphoenolpyruvate (PEP) as a substrate. ATP generation was detected in a coupled reaction by luciferase-mediated luminescence, an ATP-dependent process. Pyruvate kinase substrates, PEP and ADP, were present in the assay at Km and approximately 10-fold below Km respectively. The enzyme was assayed at an intermediate level of activity to screen for both inhibitors and activators.
NCGC Assay Protocol Summary for M1-isoform:
Three uL of substrate mix (at r.t.) in assay buffer (50 mM Imidazole pH7.2, 50 mM KCl, 7 mM MgCl2, 0.01% Tween 20, 0.05% BSA) was dispensed into white solid bottom 1,536 well microtiter plates so that the final concentrations of substrates in the assay were 0.1 mM ADP and 0.5 mM PEP. 23 nL of compound were delivered by a pin tool and 1 uL of enzyme mix (final concentration of 1 nM) in assay buffer (4 degree Celsius) was added. Plates were incubated at room temperature for 1 hour. Two uL of detection mix (Kinase-Glo, Promega; at 4 degree Celsius protected from light) was added and luminescence read by a ViewLux (Perkin Elmer) at 1 second exposure/plate. Data were normalized to the uninhibited (row 31). Additionally, a no enzyme and 5-fold enzyme control was dispensed in row 32, split equally between the two conditions.

SMILES	max response
Cc1ccc(NS(=O)(=O)c2cc3c(cc2N2CCC2)NC(=O)CC3)cc1C	-7.63% (inactive)
N#Cc1cccc(NS(=O)(=O)c2ccc3c(c2)CCC(=O)N3)c1	-2.21% (inactive)
Cc1ccc(NS(=O)(=O)c2cc3c(cc2F)NC(=O)CC3)cc1Cl	4.95% (inactive)
Cc1ccc(Cl)cc1NS(=O)(=O)c1cc2c(cc1F)NC(=O)CC2	-4.17% (inactive)
Cc1cc2c(s1)c1cnn(Cc3cc(F)ccc3F)c(=O)c1n2C	4.73% (inactive)
Cc1ccc(NS(=O)(=O)c2ccc3c(c2)CC(=O)N3)cc1C	23.4% (inactive)
N#Cc1ccc(NS(=O)(=O)c2ccc3c(c2)CCC(=O)N3)cc1	5.23% (inactive)
COc1cccc(Cn2ncc3c4sc(S(C)=O)cc4n(C)c3c2=O)c1 (stereo not given)	3.1% (inactive)
Cc1cc2c(s1)c1cnn(Cc3cc(F)c(F)cc3F)c(=O)c1n2C	-8.12% (inactive)
Cc1ccc(NS(=O)(=O)c2cc3c(cc2Cl)NC(=O)C3)cc1C	2.96% (inactive)
